For five compounds, composite z-score and z-score results are on record in PubChem BioAssay.

Assay [1] is described as follows: small molecules captured by biotinylated probe aFSTL3 – biochemical, small-molecule microarray, fluorescence 635/667, stem cell growth factor project, primary screen (AID 1064).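 Note: measures binding of the biotinylated anti-FSTL3 antibody to printed compounds.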 The note with it: higher = more signal.
A short description of assay [2]: binders from COS7 lysate, DM2A8 probe, primary screen, torsin A project, cell lysate, small-molecule microarray, fluorescence 635/667 (AID 1065). The note with it: higher = more signal, COS7 lysate expressing mutant human TOR1A.
Assay [3] can be described thus: small molecules captured by biotinylated probe aFGF2 – biochemical, small-molecule microarray, fluorescence 635/667, stem cell growth factor project, primary screen (AID 1067).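 Note: measures binding of biotinylated aFGF2 protein to printed compounds on slides; z-score merges feature fluorescence and signal-to-noise across triplicate slides.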 The note with it: higher = more signal.
Assay [4] can be described thus: small molecules captured by biotinylated probe aFGF10 – biochemical, small-molecule microarray, fluorescence 635/667, stem cell growth factor project, primary screen (AID 1071).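 Note: score merges 667 nm spot intensity and signal to noise from triplicate slides.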 The note with it: higher = more signal.
Assay [5] concerns the target Neurogenic locus notch homolog protein 2 (Homo sapiens) (UniProt Q04721). The assay is described as follows: small molecules binding Notch2 protein – biochemical, small-molecule microarray, 635 nm fluorescence, stem cell growth factors, primary screen (AID 1073). The note with it: higher = more signal.
Assay [6] deals with Pro-neuregulin-1, membrane-bound isoform (Homo sapiens) (UniProt Q02297). Kind of assay: small molecules binding neuregulin-1 protein – biochemical, small-molecule microarray, fluorescence 635/667, psychiatric disease protein project, primary screen (AID 1075).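 Note: score combines 667 nm spot fluorescence with signal to noise.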 The note with it: NRG1 binding, 635 nm fluorescence, higher = more signal.
In assay [7] the test system is Neuregulin-1 EGF-like domain. Kind of assay: small molecules binding NRG1 EGF domain – biochemical, small-molecule microarray, 635 nm fluorescence, primary screen (AID 1081).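 Note: binding of the protein to compounds printed on small-molecule microarray slides.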 The note with it: higher = more signal.
Assay [8] in a line: FRG1 expression reporter modulators in myotubes – cell-based, C2C12 myotubes, firefly/Renilla luciferase, luminescence, FRG1 inhibition for FSHD, primary screen (AID 1084). The note with it: FRG1 promoter luciferase, higher = more signal, called active from +8 up or from −8 down.
Assay [9] is described as follows: small molecules captured by biotinylated probe aFST – biochemical, small-molecule microarray, fluorescence 635/667, stem cell growth factor project, primary screen (AID 1086).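 Note: score merges 667 nm fluorescence with signal-to-noise of each printed compound spot.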 The note with it: higher = more signal.
Assay [10] in a line: binders of probe aHhip on microarray, primary screen, stem cell growth factor project, biochemical, small-molecule microarray, fluorescence 635/667 (AID 1087).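 Note: score merges spot fluorescence at 667nm with spot signal to noise ratio.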 The note with it: higher = more signal.
Assay [11] deals with PRMT1 (protein arginine N-methyltransferase 1). The assay is described as follows: small molecules binding arginine methyltransferase PRMT1 – biochemical, small-molecule microarray, 635 nm fluorescence, primary screen (AID 1088).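 Note: binding of Prmt1 protein to compounds spotted on small-molecule microarray slides.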 The note with it: higher = more signal.
Assay [12] is described as follows: growth effects on S. cerevisiae YJM789 – YJM789 clinical isolate, OD600, 24 h, basal, primary screen (AID 1089).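 Note: growth of clinical yeast isolate S. cerevisiae YJM 789 seeded 1000 cells per well; test concentration not given here.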 The note with it: higher = more signal, called active from +8 up or from −8 down.
Assay [13] is described as follows: S. pombe growth modifiers, basal conditions – strain 972, OD600, 24 h, no modulator, primary screen (AID 1090).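 Note: basal condition with compound alone and no growth modifier present; test concentration not given here.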 The note with it: S. pombe 972 growth, higher = more signal, called active from +8 up or from −8 down.
Assay [14] is described as follows: budding yeast growth modifiers under rapamycin – strain BY4716, OD600, 96 h, primary screen (AID 1091). Note: test concentration not given here. The note with it: S. cerevisiae BY4716 + rapamycin, higher = more signal, called active from +8 up or from −8 down.
Assay [15] has as its target Torsin-1A-interacting protein 2 (Homo sapiens) (UniProt Q8NFQ8). Kind of assay: small molecules binding lysate-expressed LULL1 – cell lysate, human LULL1 lysate, 635/667 nm fluorescence, primary screen (AID 1092).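 Note: probe is lysate of COS7 cells overexpressing human LULL1; score merges per-feature 667 nm fluorescence with signal-to-noise.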 The note with it: small-molecule microarray, hLULL1 lysate binding, 635 nm fluorescence; higher = more signal.
A short description of assay [16]: optical density change of DRC41 E. coli – strain DRC41, OD650, 24 h, E. coli filamentation project, primary screen (AID 1093).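 Note: MC1000 strain lacking acrAB efflux and sulA so SOS filamentation is blocked; test concentration not given here.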 The note with it: E. coli DRC41 growth, higher = more signal, called active from +8 up or from −8 down.
The nature of assay [17]: probe aLefty2 binding to arrayed compounds – biochemical, biotinylated probe, 635/667 nm fluorescence, primary screen (AID 1094).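 Note: score merges spot fluorescence near 667 nm with spot signal-to-noise ratio.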 The note with it: small-molecule microarray, higher = more signal.
In assay [18] the test system is Noggin (protein binding on small-molecule microarray). Kind of assay: small molecules binding Noggin protein – biochemical, 635/667 nm fluorescence, primary screen (AID 1095).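 Note: score merges 667 nm feature fluorescence with signal to noise over triplicate slides.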 The note with it: 635 nm fluorescence, higher = more signal.
Assay [19] has as its target Neurogenic locus notch homolog protein 3 (Homo sapiens) (UniProt Q9UM47). The assay is described as follows: small molecules binding NOTCH3 protein – biochemical, 635/667 nm fluorescence, primary screen (AID 1096). The note with it: small-molecule microarray, 635 nm fluorescence, higher = more signal.
Assay [20] in a line: probe aEGFR binding to arrayed compounds – biochemical, biotinylated probe, 635/667 nm fluorescence, primary screen (AID 1097).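 Note: probe is a biotinylated anti-EGFR antibody binding compounds printed on slides; score combines fluorescence near 667 nm and signal to noise of each spot.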 The note with it: small-molecule microarray, higher = more signal.

The source made the active and inactive calls.

Chain of Neurogenic locus notch homolog protein 2 (Homo sapiens) (Q04721 whole entry, looked up, canonical isoform): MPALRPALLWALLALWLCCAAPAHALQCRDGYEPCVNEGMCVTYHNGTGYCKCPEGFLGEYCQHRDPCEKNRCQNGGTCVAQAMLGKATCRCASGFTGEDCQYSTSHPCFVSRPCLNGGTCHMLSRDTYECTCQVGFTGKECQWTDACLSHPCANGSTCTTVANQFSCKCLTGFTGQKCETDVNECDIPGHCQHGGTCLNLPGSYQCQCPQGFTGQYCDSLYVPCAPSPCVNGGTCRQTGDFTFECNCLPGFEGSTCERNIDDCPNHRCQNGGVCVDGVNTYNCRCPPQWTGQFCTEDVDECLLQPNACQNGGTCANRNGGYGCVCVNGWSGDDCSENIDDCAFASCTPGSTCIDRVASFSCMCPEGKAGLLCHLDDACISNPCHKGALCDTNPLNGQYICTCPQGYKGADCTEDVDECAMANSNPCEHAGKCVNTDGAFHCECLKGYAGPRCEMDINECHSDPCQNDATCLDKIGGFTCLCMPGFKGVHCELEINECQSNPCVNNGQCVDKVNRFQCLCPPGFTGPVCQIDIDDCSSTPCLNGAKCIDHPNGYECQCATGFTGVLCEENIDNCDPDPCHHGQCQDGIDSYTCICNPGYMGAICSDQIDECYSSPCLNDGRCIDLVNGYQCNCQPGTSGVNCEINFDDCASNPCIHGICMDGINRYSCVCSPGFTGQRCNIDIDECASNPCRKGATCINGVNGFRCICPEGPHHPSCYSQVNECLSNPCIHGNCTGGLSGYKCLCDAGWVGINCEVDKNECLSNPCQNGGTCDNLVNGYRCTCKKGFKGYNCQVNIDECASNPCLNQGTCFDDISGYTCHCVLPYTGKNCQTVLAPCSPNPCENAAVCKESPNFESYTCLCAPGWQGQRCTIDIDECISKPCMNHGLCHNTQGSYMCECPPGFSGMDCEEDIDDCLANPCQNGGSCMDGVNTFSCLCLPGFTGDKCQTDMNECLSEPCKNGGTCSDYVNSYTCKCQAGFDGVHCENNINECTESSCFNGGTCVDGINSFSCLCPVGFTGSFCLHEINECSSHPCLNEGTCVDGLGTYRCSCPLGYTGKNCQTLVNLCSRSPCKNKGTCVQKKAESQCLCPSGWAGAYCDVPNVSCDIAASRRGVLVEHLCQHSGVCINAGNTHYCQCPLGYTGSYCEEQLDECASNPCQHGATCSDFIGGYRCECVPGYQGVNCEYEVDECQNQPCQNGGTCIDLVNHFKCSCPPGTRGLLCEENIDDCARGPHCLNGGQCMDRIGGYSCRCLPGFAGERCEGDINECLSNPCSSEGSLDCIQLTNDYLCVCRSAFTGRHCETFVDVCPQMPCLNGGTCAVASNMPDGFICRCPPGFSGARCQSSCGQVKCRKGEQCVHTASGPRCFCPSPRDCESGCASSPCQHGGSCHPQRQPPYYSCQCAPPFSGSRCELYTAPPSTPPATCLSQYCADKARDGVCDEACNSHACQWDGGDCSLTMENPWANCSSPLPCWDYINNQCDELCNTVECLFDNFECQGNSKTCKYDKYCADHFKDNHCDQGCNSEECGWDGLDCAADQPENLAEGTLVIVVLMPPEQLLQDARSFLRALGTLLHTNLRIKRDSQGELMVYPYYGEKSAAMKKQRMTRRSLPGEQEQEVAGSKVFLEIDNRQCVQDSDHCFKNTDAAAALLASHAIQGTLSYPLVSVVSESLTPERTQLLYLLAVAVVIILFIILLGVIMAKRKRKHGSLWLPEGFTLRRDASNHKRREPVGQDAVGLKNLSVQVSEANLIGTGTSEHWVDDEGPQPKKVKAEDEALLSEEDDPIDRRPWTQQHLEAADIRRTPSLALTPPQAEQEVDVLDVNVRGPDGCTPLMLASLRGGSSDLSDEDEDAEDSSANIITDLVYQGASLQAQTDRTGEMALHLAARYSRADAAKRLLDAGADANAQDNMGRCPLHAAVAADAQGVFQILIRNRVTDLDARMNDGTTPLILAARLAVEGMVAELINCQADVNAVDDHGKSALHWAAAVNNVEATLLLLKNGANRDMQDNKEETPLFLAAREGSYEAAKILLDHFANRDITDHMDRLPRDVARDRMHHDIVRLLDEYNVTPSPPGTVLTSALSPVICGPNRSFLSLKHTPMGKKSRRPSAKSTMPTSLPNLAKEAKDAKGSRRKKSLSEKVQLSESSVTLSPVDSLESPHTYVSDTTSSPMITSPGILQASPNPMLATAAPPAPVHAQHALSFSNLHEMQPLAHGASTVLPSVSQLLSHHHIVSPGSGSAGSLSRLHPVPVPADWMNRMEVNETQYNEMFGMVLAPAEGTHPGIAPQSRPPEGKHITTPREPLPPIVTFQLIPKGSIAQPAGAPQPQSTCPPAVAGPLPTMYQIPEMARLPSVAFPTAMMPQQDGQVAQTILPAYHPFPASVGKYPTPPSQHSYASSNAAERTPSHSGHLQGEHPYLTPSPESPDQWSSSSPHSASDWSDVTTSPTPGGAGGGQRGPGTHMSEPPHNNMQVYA
Chain of Pro-neuregulin-1, membrane-bound isoform (Homo sapiens) (Q02297 whole entry, looked up, the tested form may be a part, canonical isoform): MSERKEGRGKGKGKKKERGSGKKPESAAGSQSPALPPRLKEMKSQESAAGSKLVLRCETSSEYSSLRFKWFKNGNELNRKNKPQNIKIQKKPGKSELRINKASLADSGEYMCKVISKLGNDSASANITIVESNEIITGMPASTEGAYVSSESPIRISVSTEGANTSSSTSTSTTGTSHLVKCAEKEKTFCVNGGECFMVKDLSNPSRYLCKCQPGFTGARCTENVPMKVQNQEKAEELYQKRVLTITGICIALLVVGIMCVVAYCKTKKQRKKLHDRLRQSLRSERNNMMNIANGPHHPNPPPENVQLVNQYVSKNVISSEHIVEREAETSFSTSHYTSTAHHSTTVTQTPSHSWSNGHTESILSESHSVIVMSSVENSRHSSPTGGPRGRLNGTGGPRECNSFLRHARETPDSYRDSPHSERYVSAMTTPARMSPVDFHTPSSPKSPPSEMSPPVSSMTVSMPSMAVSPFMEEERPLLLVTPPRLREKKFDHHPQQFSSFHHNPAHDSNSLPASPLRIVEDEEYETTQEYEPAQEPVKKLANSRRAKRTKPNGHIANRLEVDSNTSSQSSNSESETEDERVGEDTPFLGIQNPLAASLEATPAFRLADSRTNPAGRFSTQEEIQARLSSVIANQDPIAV
Chain of Torsin-1A-interacting protein 2 (Homo sapiens) (Q8NFQ8 whole entry, looked up): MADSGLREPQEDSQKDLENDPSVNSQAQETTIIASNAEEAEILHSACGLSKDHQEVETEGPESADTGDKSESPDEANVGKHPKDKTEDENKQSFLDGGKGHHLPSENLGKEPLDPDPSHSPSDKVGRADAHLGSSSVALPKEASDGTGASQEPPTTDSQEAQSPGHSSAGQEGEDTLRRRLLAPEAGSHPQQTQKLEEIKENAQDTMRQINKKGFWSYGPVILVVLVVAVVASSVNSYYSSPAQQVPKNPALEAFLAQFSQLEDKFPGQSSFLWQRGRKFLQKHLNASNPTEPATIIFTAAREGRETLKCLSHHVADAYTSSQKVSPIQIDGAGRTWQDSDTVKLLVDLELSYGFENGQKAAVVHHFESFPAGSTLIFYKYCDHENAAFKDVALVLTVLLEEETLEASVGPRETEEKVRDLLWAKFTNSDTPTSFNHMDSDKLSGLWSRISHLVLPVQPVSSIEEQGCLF

With `COc1cc(C(O)C2C=CC3C(=O)NC(=O)C3N2Nc2ccccn2)cc(OC)c1OC` (stereo not given), the composite z-score in assay [1] is -0.184; in assay [2], 0.299; in [3], 0.0353; in [4] it was 0.52; in [5], 1.4; in assay [6], 0.802. Also, the composite z-score was 1.3 in assay [7]; 0.0676 in [9]; -0.0618 in assay [10]; 1.06 in assay [11]; 3.09 in [15]; 0.0624 in [17]. For the same compound, the composite z-score in assay [18] is 0.0228; in assay [19], 0.158; in assay [20], 0.0954. Besides, the z-score in assay [8] was 1.73 (inactive); in assay [12] it was 0.175 (inactive); in assay [13], 1.15 (inactive); in assay [14] it was 0.42 (inactive); in [16], -1.19 (inactive).

`C=C(C(=O)CC[C@@H](OC(=O)c1cccnc1)c1ccccc1OCCO)C(C)C`: the composite z-score in assay [1] was -0.44; in assay [2], 0.447; in assay [3], -0.119; in assay [4] it was 0.0736; in assay [5], 0.151; in assay [6], 0.21. Further, the composite z-score was 0.624 in [7]; 0.0397 in assay [9]; 0.0156 in assay [10]; 1.44 in [11]; -0.263 in assay [15]; -0.0666 in [17]. Also, the composite z-score in assay [18] is 0.535; in assay [19] it was 0.272; in assay [20] it was -0.0703. The z-score in [8] is -0.151 (inactive); in assay [12], -0.73 (inactive); in assay [13], -0.177 (inactive); in [14], 0.404 (inactive); in assay [16] it was 0.144 (inactive).

`COCCOC(=O)N1C(=O)[C@@]2(c3cc(C#Cc4ccc(OC)cc4)ccc31)[C@H](c1ccc(OCCO)cc1)N1[C@H](c3ccccc3)[C@H](c3ccccc3)OC(=O)[C@H]1[C@@H]2C(=O)N1CCN(c2ncccn2)CC1`: the composite z-score is -0.144 in assay [1]; 0.316 in [2]; -0.0113 in assay [3]; 0.397 in assay [4]; 0.926 in [5]; -0.318 in assay [6]. The composite z-score is 1.13 in assay [7]; 0.736 in assay [9]; 0.0176 in [10]; 1.55 in assay [11]; 1.55 in assay [15]; 0.127 in assay [17]. Also, the composite z-score in assay [18] stood at 1.06; in [19], 1.08; in assay [20], 0.178. Also, the z-score in assay [8] is 0.598 (inactive); in assay [12], 2.92 (inactive); in [13] it was 2.3 (inactive); in assay [14] it was 7.54 (inactive); in assay [16], 0.468 (inactive).

On to `CCC(CC)C(O)C1C=CC2C(=O)NC(=O)C2N1Nc1ccccn1` (stereo not given), for which the composite z-score in assay [1] is -0.164; in [2], 0.247; in assay [3], 0.0119; in [4] it was 0.368; in [5], 0.795; in assay [6], 0.675. For the same compound, the composite z-score in [7] is 1.12; in [9] it was 0.305; in [10], 0.0139; in [11], -0.26; in assay [15], 1.35; in [17] it was 0.0744. The composite z-score in assay [18] was -0.441; in assay [19] it was -0.412; in assay [20], 0.148. In addition, the z-score is 0.32 (inactive) in assay [8]; 0.188 (inactive) in assay [12]; 1.22 (inactive) in assay [13]; 0.315 (inactive) in assay [14]; -0.691 (inactive) in [16].

As for `C=CCOC(=O)[C@@H]1[C@H]2C(=O)O[C@H](c3ccccc3)[C@H](c3ccccc3)N2[C@H](c2ccc(OCCOC(=O)[C@@H]3C[C@@H]4C(=O)NCC(=O)N4[C@@H]3c3ccc(O)cc3)cc2)[C@@]12C(=O)Nc1ccc(I)cc12`, the composite z-score was -0.415 in assay [1]; 0.778 in assay [2]; 0.0428 in assay [3]; 0.371 in assay [4]; 0.364 in assay [5]; 1.04 in assay [6]. In addition, the composite z-score in assay [7] was 1.26; in assay [9], 0.0347; in [10] it was -0.0391; in assay [11], 1.55; in assay [15], 2.54; in assay [17], -0.171. Also, the composite z-score in [18] is 1.58; in assay [19], 0.859; in assay [20], -0.154. Also, the z-score was 1.12 (inactive) in assay [8]; 0.218 (inactive) in assay [12]; 0.985 (inactive) in assay [13]; 2.85 (inactive) in assay [14]; 0.5 (inactive) in assay [16].
